Measurements reported in PubChem BioAssay (NCI).
Where “and” joins values, the source holds several entries; their conditions need not be identical. Equal entries are not always repeated. This is part of a sample that, as a whole, favours compounds with a hit. Of some 83,000 tested, about 20% had one in any assay.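 Single-dose data. Exposure time 48 hours. Values below 10 considered active.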 Calls of active or inactive are those of the source.

Columns and labels:
Assay in all cases: NCI-60 one-dose screen, 48 h (100 = growth as untreated, 0 = no growth, -100 = all killed)
Settings in all cases: 10 µM unless noted
[1] = tested on: SK-MEL-2 melanoma
[2] = tested on: EKVX NSCLC
[3] = tested on: SN12C renal
[4] = tested on: UO-31 renal
[5] = tested on: ACHN renal
[6] = tested on: CAKI-1 renal
[7] = tested on: A498 renal
[8] = tested on: CCRF-CEM leukemia
[9] = tested on: MOLT-4 leukemia
[10] = tested on: TK-10 renal

Measured: growth

CCCCCCNC(=O)Oc1ccc(/C(=C(/CC)Cc2ccccc2)c2ccc(OCCCN(C)C)cc2)cc1
inactive: [1] 106% | [2] 89.2% | [3] 87.1% | [4] 59% | [5] 100% | [6] 89.6% | [7] 89.9% | [8] 69.4% | [9] 67.1%

C#CCn1cnc2cnc(Nc3cccc(NC(=O)CCl)c3)nc21
inactive: [2] 69.1% [6.25 µM]
active: [1] -14.1% [6.25 µM] | [3] 6.82% [6.25 µM] | [4] -71.1% [6.25 µM] | [5] -39.9% [6.25 µM] | [6] -34.2% [6.25 µM] | [7] -42.2% [6.25 µM] | [8] 1.51% [6.25 µM] | [9] 0.772% [6.25 µM]

CCOC(=O)n1cc(-c2nonc2-c2cn(C)c3ccc(OC)cc23)c2cc(F)ccc21
inactive: [1] 99.8% | [2] 73.3% | [3] 77.5% | [4] 52.1% | [5] 60.2% | [6] 52.2% | [7] 67.5% | [8] 80.9% | [9] 80.3%

Cc1nc2sc(C(=O)Nc3cccc4ccccc34)c(N)c2cc1C(=O)/C=C/c1ccccc1
inactive: [1] 27% | [2] 41.1% | [9] 18.4%
active: [3] -44.3% | [4] -82.6% | [10] 4.36% | [5] 5.45% | [6] -60.6% | [7] -5.08% | [8] 5.51%

Cn1cc(-c2csc(-c3c[nH]c4ccc(F)cc34)n2)c2cnccc21
active: [1] -66.4% | [2] -28.4% | [3] -48.5% | [4] -75.3% | [5] -54% | [6] -57.8% | [8] -32.3% | [9] -34.7%
inactive: [7] 74.8%

CC1(Cc2ccccc2)CC2=C(C(=O)O1)C(c1ccccc1)NC(=O)N2 (configuration not stated)
inactive: [1] 107% | [2] 98.7% | [3] 104% | [4] 79.9% | [5] 101% | [6] 95% | [7] 117% | [8] 91.1% | [9] 46.5%

CN(C)C1CCN(C(=O)c2ccc(NC(=O)Nc3ccc(-c4nc(N5CCOCC5)c5cccn5n4)cc3)cc2)CC1
inactive: [6] 69.6% | [8] 10.5%
active: [1] -7.66% | [2] -15% | [3] 4.15% | [4] 8.27% | [5] 2.19% | [7] -54.9% | [9] 0.188%

CCN1CCN(CC(=O)Nc2nc3ccc(NCc4ccc(C)cc4)cc3s2)CC1
inactive: [1] 75.8% | [2] 72.6% | [3] 63.3% | [4] 61.6% | [5] 85.6% | [6] 50.7% | [7] 94% | [8] 55.8% | [9] 50.5%

O=C(/C=C/c1ccc([N+](=O)[O-])cc1)c1ccccc1
inactive: [1] 91.1% | [2] 90.8% | [3] 99.8% | [4] 74.8% | [5] 99.6% | [6] 96.2% | [7] 103% | [8] 76.7% | [9] 55.1%

COc1cc(OC)cc(-c2ccc(-c3ccc(C(=N)N)cn3)s2)c1
inactive: [1] 104% | [2] 95.6% | [3] 79.2% | [4] 94.2% | [5] 75% | [6] 69.8% | [7] 102% | [9] 49.3%
active: [8] 8.54%

CN1CCN(Cc2ccc(NC(=O)c3cccc(C#Cc4c(N)ncc5ccc(F)cc45)c3)cc2C(F)(F)F)CC1
active: [1] -49.9% | [2] -19.6% | [3] 5.02% | [4] -69.5% | [5] -93.5% | [6] -98.5% | [7] -78.9% | [8] -23.1% | [9] -61.4%

COc1cc(-c2nc3occn3c2-c2ccnc(NCCCNS(=O)(=O)c3ccc(O)cc3)n2)ccc1F
inactive: [1] 28.4% | [2] 104% | [3] 95.8% | [4] 105% | [5] 86.3% | [6] 92.6% | [7] 104% | [8] 75.4% | [9] 101%

CN(C)c1ccc2nc3ccc(=O)cc-3sc2c1
inactive: [1] 13.8% and 35.6% | [2] 41.3% | [3] 41.9% and 34.5% | [4] 14.8% and 31.4% | [5] 20% and 21.7% | [6] 34.1% and 22.3% | [7] 85.7% | [8] 13% and 20.1%
-18.7% (active) and 20.2% (inactive): [9]

Cc1c(C(C)(C)O)cn2ncnc(Oc3ccc(NC(=O)Nc4ccc(Cl)c(C(F)(F)F)c4)cc3)c12
inactive: [1] 75.9% | [2] 30.8% | [3] 44.3% | [4] 50.9% | [5] 21% | [6] 29.2% | [7] 11.6% | [8] 34.1% | [9] 18.2%

O=C(NNc1ccccc1)c1ccccc1
inactive: [1] 81.5% and 49.8% | [3] 84.5% and 80% | [4] 51.1% | [10] 65.3% | [5] 57% and 38.5% | [6] 22.7% | [7] 118% and 103% | [8] 56.8% and 49.8% | [9] 54.4% and 41.3%

Cc1nc2sc(C(=O)Nc3cccc4ncccc34)c(N)c2cc1C(C)O (configuration not stated)
inactive: [1] 35.3% | [2] 88.4% | [3] 91.8% | [4] 81.5% | [5] 93.4% | [6] 89.7% | [7] 48.1% | [8] 54.4% | [9] 64%

CC(C)(C)CC(N)=O
inactive: [1] 102% | [3] 102% | [4] 104% | [5] 96.9% | [6] 94.4% | [7] 90.7% | [8] 102% | [9] 108%

CCOC(=O)CCCn1c(-c2ccccc2)cc(-c2ccccc2)c(C#N)c1=O
inactive: [1] 94.8% | [2] 93.4% | [3] 84.6% | [4] 71.5% | [5] 94.7% | [6] 57.3% | [7] 25.7% | [8] 88.4% | [9] 82.1%
